This passage reports z-score results from PubChem BioAssay.

“And” between values parts separate entries of the source, which are not always exact repeats. Equal entries are not always repeated. Some structures have more than one record in an assay (separate samples or runs), and their calls can disagree. The source made the active and inactive calls. How the calls were made is not given here.

The assay is described as follows: activators of macrophage pro-inflammatory response, cell-based, murine, luminescence (AID 652131). Further: test concentration not given here. The note with it: murine macrophage pro-inflammatory reporter, stronger effect = higher value.
`CCc1cccc(NC(=O)Nc2ccc(Oc3ccc4nc(NC(=O)OC)[nH]c4c3)cc2)c1`: the z-score is 0.13 (inactive).
On to `COc1cc2ncn(-c3cc(OCc4ccccc4S(C)(=O)=O)c(C#N)s3)c2cc1OC`, for which the z-score is 8.9 (active).
Turning to `Cn1cc(/C=C2\C(=O)Nc3cccnc32)c2ccccc21`, the z-score is 5.16 (inactive).
The value for `COc1cc(N2CCN(C(C)C)CC2)ccc1Nc1nc(Nc2ccc(F)cc2C(N)=O)c2cc[nH]c2n1` was 0.179 (inactive); that for `NC(=O)c1ccc2c(-c3ccnc(NCCCO)n3)c(-c3ccc(F)cc3)nn2c1` was 0.119 (inactive); that for `Fc1ccc(-c2ncn(C3CCNCC3)c2-c2ccnc(Oc3ccc4c(c3)OCO4)n2)cc1` was 0.062 (inactive).
The value for `Fc1cccc(COc2ccc(Nc3ncnc4sc(-c5ccco5)cc34)cc2Cl)c1` was -0.392 (inactive); that for `Cc1ccc(O)cc1Nc1ccnc2cc(-c3ccccn3)ccc12` was 5.39 (inactive).
With `COc1ccc(-c2coc3ncnc(N)c23)cc1` the figure was -0.443 (inactive).
On to `N#Cc1c(NC(=O)c2ccccc2F)sc2c1CCCC2`, for which the z-score was 2.53 (inactive).
Regarding `COc1ccc(-c2oc3ncnc(N)c3c2-c2ccc(NC(=O)Nc3cc(C(F)(F)F)ccc3F)cc2)cc1`, the z-score was -0.472 (inactive).
The value for `CN(C)CCOc1ccc(-c2nc(-c3ccc4c(c3)CC/C4=N\O)c(-c3ccncc3)[nH]2)cc1` was 1.26 (inactive); that for `COc1ccc(COc2ccc(Cc3cnc(N)nc3N)cc2OC)cc1` was 1.35 (inactive).
Consider `CS(=O)(=O)Nc1ccc(-c2ccc3c(NC(=O)C4CC4)n[nH]c3c2)cc1`, for which the z-score was -0.745 (inactive).
With `Fc1ccc(-c2c(-c3ccncc3)nc3n2CCS3)cc1` the figure was 1.33 (inactive); with `Cc1cc(O)cc(C)c1/C=C/c1cncc(C(=O)N(C)C)c1`, 0.003 (inactive).
With `CS(=O)(=O)CCNCc1nc(-c2ccc3ncnc(Nc4ccc(F)c(Cl)c4)c3c2)cs1` the figure was 2.24 (inactive); with `Nc1ncnc2occ(-c3ccc(NC(=O)Nc4cc(C(F)(F)F)ccc4F)cc3)c12`, 0.268 (inactive) and -0.714 (inactive).
With `Nc1nccc(-c2c(-c3ccc(F)cc3)ncn2C2CCNCC2)n1` the figure was 15.2 (active) and 4.36 (inactive).
